What all share (test): PBM binding z-score (relative to random genomic background probes); higher = stronger binding; sequences stand for … in GC…GCGATTGACAGCGTAGAATGAAGG
Assay [1] deals with FXR:RXRa (NR concentration 270 nM, RXRa partner concentration 90 nM). The method, boiled down:
(§1)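 Custom Agilent 4×180K protein-binding microarrays carried double-stranded probes. Their 34-nt variable regions held direct-repeat seeds, single-nucleotide variants, half-site ablations and random human genomic background sequences. Arrays were incubated 1 h with ligand-free nuclear receptor dimers in PBS pH 7.4, 2% milk, 0.02% Triton X-100, 1 mM DTT, 0.2 mg/mL BSA and 0.4 mg/ml salmon testes DNA. Antibodies against each partner (one per run) detected binding, and scanned fluorescence was regression-normalized. Binding z-scores use random background probes as reference.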

Assay [2] relates to LXRa:RXRa (NR concentration 270 nM, RXRa partner concentration 90 nM). In a few lines:
as §1

Assay [3] has as its system LXRa homodimer (NR concentration 270 nM). In a few lines: as §1
For assay [4], the system named is LXRb:RXRa (NR concentration 270 nM, RXRa partner concentration 90 nM). The method, boiled down:
as §1

Assay [5] deals with LXRb homodimer (NR concentration 270 nM). The method, boiled down:
as §1

Assay [6] concerns PPARa:RXRa (NR concentration 270 nM, RXRa partner concentration 90 nM). In a few lines: as §1
In assay [7] the test system is PPARg:RXRa (NR concentration 180 nM, RXRa partner concentration 90 nM). The method, boiled down: as §1
The subject of assay [8] is PPARg:RXRa 270nM:90nM, anti-RXR (NR concentration 270 nM, RXRa partner concentration 90 nM). The method, boiled down: as §1
The test system of assay [9] is PPARg:RXRa 30nM:10nM, anti-RXR (NR concentration 30 nM, RXRa partner concentration 10 nM). In a few lines:
as §1

Assay [10] deals with PPARg:RXRa 90nM:30nM, anti-RXR (NR concentration 90 nM, RXRa partner concentration 30 nM). In a few lines:
as §1

The subject of assay [11] is PPARg:RXRa DBDmut IVT, anti-RXR (DBD mutation: RXRa K156A/R161A, NR concentration 270 nM, RXRa partner concentration 90 nM). The method, boiled down: as §1
Assay [12] deals with PPARg:RXRa IVT, anti-PPARg (NR concentration 270 nM, RXRa partner concentration 90 nM). In a few lines: as §1
In assay [13] the test system is PPARg DBDmut IVT, anti-PPARg (DBD mutation: PPARg1 K132A/R137A, NR concentration 270 nM). The method, boiled down:
as §1

Assay [14] deals with PPARg homodimer (NR concentration 180 nM). The method, boiled down: as §1
Assay [15] relates to PXR:RXRa (NR concentration 270 nM, RXRa partner concentration 90 nM). In a few lines:
as §1

The test system of assay [16] is PXR homodimer (NR concentration 270 nM). In a few lines: as §1
In assay [17] the test system is RARa:RXR (NR concentration 270 nM, RXRa partner concentration 90 nM). In a few lines:
as §1

The test system of assay [18] is RARa homodimer (NR concentration 270 nM). The method, boiled down:
as §1

The test system of assay [19] is RARb:RXRa (NR concentration 270 nM, RXRa partner concentration 90 nM). The method, boiled down: as §1
The test system of assay [20] is PPARg DBDmut:RXRa IVT, anti-PPARg (DBD mutation: PPARg1 K132A/R137A, NR concentration 270 nM, RXRa partner concentration 90 nM). The method, boiled down:
as §1

On to CTAACTAGGTCAAAGGACAGTGAAAGGCGACGTA, for which the PBM binding z-score in assay [1] was 3.68; in [2] it was 2.75; in assay [3], 0.132; in assay [4], 1.85; in assay [5] it was -0.0221; in [6], 5.86. Further, the PBM binding z-score was determined as 10.8 in assay [7]; 9.18 in assay [8]; 9.63 in assay [9]; 10.2 in [10]; 8.56 in assay [11]; 8.84 in assay [12]. Further, the PBM binding z-score in assay [13] was 1.86; in assay [14], 1.28; in assay [15] it was 1.19; in assay [16] it was -0.0818; in [17] it was 2.41; in assay [18] it was 0.599. Further, in assay [19], the PBM binding z-score amounted to 4.07.
As for CGTCCAAGGTCAGAGAGGTCAGTGACTGCCGAGT, the PBM binding z-score amounted to 6.33 in [1]; 5.11 in assay [2]; 3.23 in assay [3]; 4.11 in [4]; 0.108 in assay [5]; 4.74 in assay [6]. In addition, the PBM binding z-score was 4.2 in assay [8]; 1 in assay [9]; 2.64 in assay [10]; 3.1 in assay [11]; 3.54 in assay [12]; -0.0571 in assay [20]. Further, the PBM binding z-score was -1.2 in assay [13]; 5.16 in assay [14]; 6.06 in [15]; 11.3 in [16]; 5.75 in assay [17]; 2.55 in assay [18]. In [19], the PBM binding z-score worked out at 5.28.
Turning to CGTCCAAGGTCAATTCTAGGTCAGTGAAAGCATT, the PBM binding z-score in assay [1] was found to be 6.85; in [2] it was 5.63; in [3], 3.88; in [4], 4.73; in assay [5], 2.2; in [6] it was 5.01. In addition, the PBM binding z-score is 4.59 in assay [8]; 1.17 in [9]; 3.25 in assay [10]; 3.48 in assay [11]; 4.72 in assay [12]; 0.615 in [20]. Also, the PBM binding z-score in assay [13] worked out at 0.0326; in [14], 7.64; in assay [15] it was 4.96; in assay [16], 1.82; in assay [17], 6.11; in assay [18], 1.9. In assay [19], this sequence yielded a PBM binding z-score of 5.19.
As to AGTCAAAGGTCACTAGGTAACGTAAGATTCAGCT, the PBM binding z-score stood at 7.63 in assay [1]; 6.45 in assay [2]; 2.46 in assay [3]; 5.48 in [4]; 2.78 in assay [5]; 6.42 in assay [6]. Besides, the PBM binding z-score in assay [8] came out at 8.5; in assay [9] it was 6.26; in assay [10] it was 8.47; in assay [11], 5.65; in [12], 7.5; in assay [20], 1.54. Further, the PBM binding z-score in [13] came to 0.924; in assay [14], 4.05; in assay [15] it was 4.94; in [16], 1.04; in [17] it was 5.94; in assay [18] it was 2.79.
Regarding CGAACTGGGTCAAAGGACAGTGAAAGGCGACGTA, the PBM binding z-score in assay [1] was 3.03; in [2] it was 1.55; in assay [3], -0.452; in assay [4], 1.37; in [5] it was -0.785; in assay [6], 5.23. For the same sequence, the PBM binding z-score is 10.1 in assay [7]; 8.57 in assay [8]; 7.98 in [9]; 9.33 in assay [10]; 7.3 in [11]; 7.89 in assay [12]. Moreover, the PBM binding z-score in [13] is -0.0176; in assay [14] it was 0.919; in assay [15], 1.21; in assay [16], -0.282; in assay [17] it was 2.12; in [18], -0.262. Moreover, in [19], the PBM binding z-score is 3.44.
As to ATATGTAGGTTAGGGTCATTCGGAAAGTAGGGAA, the PBM binding z-score was 5.03 in assay [1]; 4.43 in assay [2]; 1.22 in [3]; 4.4 in assay [4]; 1.67 in [5]; 5.83 in [6]. For the same sequence, the PBM binding z-score was 7.56 in assay [7]; 6.42 in assay [8]; 4.48 in [9]; 6.36 in [10]; 6.55 in assay [11]; 6.85 in assay [12]. Moreover, the PBM binding z-score in [13] came to 4.65; in [14] it was 3.85; in assay [15], 4.53; in assay [16] it was 1.88; in assay [17], 4.88; in assay [18], 2.27. In assay [19], the PBM binding z-score was 3.43.
As for CAAACTAGGTCACCAGGACAGTGAAGAGGTTGGA, the PBM binding z-score in assay [1] was 4.67; in [2] it was 2.73; in assay [3] it was 0.391; in assay [4], 1.92; in assay [5], 0.0732; in assay [6], 5.18. Moreover, the PBM binding z-score in assay [7] was 9.26; in assay [8], 7.14; in assay [9] it was 5.2; in assay [10] it was 7.09; in [11], 8.41; in assay [12] it was 8.88. For the same sequence, the PBM binding z-score in assay [13] came to 1.44; in [14], 2.71; in assay [15], 1.87; in assay [16], 0.166; in assay [17], 2.97; in [18] it was 0.827. The same sequence returned a PBM binding z-score in assay [19] of 4.28.

Source of the values: the supplement of paper PMC6555819.
